Experimental data from PubChem BioAssay (NCI).
This is part of a sample that, as a whole, favours compounds with a hit. Of some 83,000 tested, about 20% had one in any assay.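 For each line, cells grew in 96-well plates with the test compound present at a single concentration for 48 hours.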 The source made the active and inactive calls. How the source made its calls: active means growth percent below 10; inactive means the rest.

Legend:
Experiment in all cases: NCI-60 one-dose screen, 48 h (100 = growth as untreated, 0 = no growth, -100 = all killed)
DU-145 prostate = conditions: 10 µM unless noted
K-562 leukemia = conditions: 10 µM unless noted
MALME-3M melanoma = conditions: 10 µM unless noted
MDA-MB-231 breast = conditions: 10 µM unless noted
RXF 393 renal = conditions: 10 µM unless noted
SF-268 CNS = conditions: 10 µM unless noted
SF-295 CNS = conditions: 10 µM unless noted
SF-539 CNS = conditions: 10 µM unless noted
UACC-257 melanoma = conditions: 10 µM unless noted
M14 melanoma = conditions: 10 µM unless noted
HCT-15 colon = conditions: 10 µM unless noted
HT29 colon = conditions: 10 µM unless noted
SNB-75 CNS = conditions: 10 µM unless noted
SNB-19 CNS = conditions: 10 µM unless noted
U251 CNS = conditions: 10 µM unless noted
PC-3 prostate = conditions: 10 µM unless noted
SK-MEL-5 melanoma = conditions: 10 µM unless noted
UACC-62 melanoma = conditions: 10 µM unless noted
LOX IMVI melanoma = conditions: 10 µM
SK-MEL-28 melanoma = conditions: 10 µM unless noted

Measured: growth

Cc1ccc(S(=O)(=O)c2nc(S(=O)(=O)c3ccc(C)cc3)c(N3CCN(C)CC3)s2)cc1
inactive: DU-145 prostate 52.6% | K-562 leukemia 15.7% | MALME-3M melanoma 73.5% | MDA-MB-231 breast 84.4% | RXF 393 renal 30.3% | SF-268 CNS 78.7% | SF-295 CNS 102% | SF-539 CNS 57.5% | UACC-257 melanoma 85.8% | M14 melanoma 74% | HCT-15 colon 24.6% | HT29 colon 56% | SNB-75 CNS 91.3% | SNB-19 CNS 85.7% | U251 CNS 52.9% | PC-3 prostate 78.8% | SK-MEL-5 melanoma 63.2% | UACC-62 melanoma 48% | LOX IMVI melanoma 30.4% | SK-MEL-28 melanoma 68.8%

COc1cc(/C=C2\C(=N)N=C(SCc3nc4ccccc4[nH]3)NC2=O)ccc1O
inactive: DU-145 prostate 108% | K-562 leukemia 103% | MALME-3M melanoma 91.1% | MDA-MB-231 breast 86.4% | RXF 393 renal 113% | SF-268 CNS 111% | SF-295 CNS 101% | SF-539 CNS 99.2% | UACC-257 melanoma 105% | M14 melanoma 95.4% | HCT-15 colon 96.3% | HT29 colon 110% | SNB-75 CNS 102% | SNB-19 CNS 104% | U251 CNS 105% | PC-3 prostate 94.2% | SK-MEL-5 melanoma 98.5% | UACC-62 melanoma 89% | LOX IMVI melanoma 88% | SK-MEL-28 melanoma 110%

CN(C)c1nc(NCCNS(=O)(=O)c2ccc(C(=O)/C=C/c3ccc(Cl)cc3)cc2)nc(Nc2ccc(F)cc2)n1
active: DU-145 prostate -23.1% | K-562 leukemia 1.01% | MALME-3M melanoma -46.6% | MDA-MB-231 breast -61.4% | RXF 393 renal -81.3% | SF-268 CNS 3.35% | SF-295 CNS -26.6% | SF-539 CNS -98% | UACC-257 melanoma -4.45% | M14 melanoma -65.8% | HCT-15 colon -84.4% | HT29 colon -97.5% | SNB-19 CNS -5.63% | U251 CNS -99.8% | PC-3 prostate -65.9% | SK-MEL-5 melanoma -64.9% | UACC-62 melanoma -56.8% | LOX IMVI melanoma -100% | SK-MEL-28 melanoma -85.5%
inactive: SNB-75 CNS 13.9%

O=C(NN1C(=O)/C(=C/C=C/c2ccc([N+](=O)[O-])o2)SC1=S)c1cccc(O)c1
active: DU-145 prostate -99.2% | K-562 leukemia 6.17% | MALME-3M melanoma -99.2% | MDA-MB-231 breast -98.4% | RXF 393 renal -89.6% | SF-268 CNS -91.3% | SF-295 CNS -40.1% | SF-539 CNS -100% | UACC-257 melanoma -85.2% | M14 melanoma -89% | HCT-15 colon -65.1% | HT29 colon -67.2% | SNB-75 CNS -71.3% | SNB-19 CNS -96.5% | U251 CNS -96.2% | PC-3 prostate -40.2% | SK-MEL-5 melanoma -100% | UACC-62 melanoma -97.4% | LOX IMVI melanoma -93.5% | SK-MEL-28 melanoma -100%

CC(=O)c1c(N)c(C#N)cn1-c1ccc(Cl)cc1Cl
inactive: DU-145 prostate 113% | K-562 leukemia 95.1% | MALME-3M melanoma 107% | MDA-MB-231 breast 99.7% | RXF 393 renal 104% | SF-268 CNS 107% | SF-295 CNS 116% | SF-539 CNS 99.9% | UACC-257 melanoma 106% | M14 melanoma 98.9% | HCT-15 colon 99.5% | HT29 colon 106% | SNB-75 CNS 90.5% | SNB-19 CNS 102% | U251 CNS 98% | PC-3 prostate 90.8% | SK-MEL-5 melanoma 98.8% | UACC-62 melanoma 80.8% | LOX IMVI melanoma 99.2% | SK-MEL-28 melanoma 106%

Nc1nc(-c2ccccc2)c(N=Nc2ccc(Cl)cc2[N+](=O)[O-])s1
inactive: DU-145 prostate 112% | K-562 leukemia 96.1% | MALME-3M melanoma 109% | MDA-MB-231 breast 95.5% | RXF 393 renal 106% | SF-268 CNS 87.7% | SF-295 CNS 101% | SF-539 CNS 86.5% | UACC-257 melanoma 103% | M14 melanoma 98.3% | HCT-15 colon 94.4% | HT29 colon 100% | SNB-75 CNS 80.1% | SNB-19 CNS 89.2% | U251 CNS 92.4% | PC-3 prostate 87.1% | SK-MEL-5 melanoma 98.8% | UACC-62 melanoma 77.3% | LOX IMVI melanoma 88.2% | SK-MEL-28 melanoma 107%

COC(=O)/C=C/c1cccc2c1C(=O)NC(C)(c1cc3ccccc3oc1=O)N2 (stereo not given)
inactive: DU-145 prostate 62.7% | K-562 leukemia 56.6% | MALME-3M melanoma 58.7% | MDA-MB-231 breast 76.3% | RXF 393 renal 58.9% | SF-268 CNS 82.3% | SF-295 CNS 84.9% | SF-539 CNS 73.2% | UACC-257 melanoma 77.7% | M14 melanoma 41.7% | HCT-15 colon 36.3% | HT29 colon 69.8% | SNB-75 CNS 41.6% | SNB-19 CNS 81.5% | U251 CNS 57.9% | PC-3 prostate 58.9% | SK-MEL-5 melanoma 78.5% | UACC-62 melanoma 42.8% | LOX IMVI melanoma 38.9% | SK-MEL-28 melanoma 75.4%

COc1c(F)ccc(C(=O)Nc2ccc3nc(NC(=O)C4CCCN(S(=O)(=O)C5CC5)C4)sc3c2)c1F (stereo not given)
active: RXF 393 renal -4.35% | SK-MEL-5 melanoma -43.8%
inactive: DU-145 prostate 66.8% | K-562 leukemia 20.5% | MALME-3M melanoma 43.5% | MDA-MB-231 breast 46.7% | SF-268 CNS 76.2% | SF-295 CNS 18.1% | SF-539 CNS 37.6% | UACC-257 melanoma 20.9% | M14 melanoma 50.3% | HCT-15 colon 34% | HT29 colon 44.1% | SNB-75 CNS 56.3% | SNB-19 CNS 63.5% | U251 CNS 47.6% | PC-3 prostate 39.1% | UACC-62 melanoma 44.7% | LOX IMVI melanoma 24.5% | SK-MEL-28 melanoma 56.2%

Cc1cccc(NC(=O)CN2CCN(c3ncnc4c3cnn4-c3ccccc3)CC2)c1
inactive: DU-145 prostate 96.7% | K-562 leukemia 67.5% | MALME-3M melanoma 99.4% | MDA-MB-231 breast 87.4% | RXF 393 renal 90% | SF-268 CNS 88.4% | SF-295 CNS 117% | SF-539 CNS 102% | UACC-257 melanoma 102% | M14 melanoma 94.4% | HCT-15 colon 55.4% | HT29 colon 76.1% | SNB-75 CNS 100% | SNB-19 CNS 83.1% | U251 CNS 89% | PC-3 prostate 63.1% | SK-MEL-5 melanoma 78.5% | UACC-62 melanoma 67.9% | LOX IMVI melanoma 88.1% | SK-MEL-28 melanoma 90.1%

Cc1ccc(S(=O)(=O)c2nc(S(=O)(=O)c3ccc(C)cc3)c(N3CCC(O)CC3)s2)cc1
inactive: DU-145 prostate 70% | K-562 leukemia 29% | MALME-3M melanoma 92.2% | MDA-MB-231 breast 71.8% | RXF 393 renal 33.6% | SF-268 CNS 70.3% | SF-295 CNS 96.6% | SF-539 CNS 73.7% | UACC-257 melanoma 81.6% | M14 melanoma 71.2% | HCT-15 colon 22.9% | HT29 colon 77.8% | SNB-75 CNS 97.5% | SNB-19 CNS 68.3% | U251 CNS 57.7% | PC-3 prostate 56.8% | SK-MEL-5 melanoma 78.1% | UACC-62 melanoma 42% | LOX IMVI melanoma 50.5% | SK-MEL-28 melanoma 81.9%

CCN(CC)c1ccc(/C=N/Nc2nc(-c3ccc(C)cc3)cs2)c(O)c1
inactive: DU-145 prostate 97.6% | K-562 leukemia 62.1% | MALME-3M melanoma 105% | MDA-MB-231 breast 99.6% | RXF 393 renal 87.1% | SF-268 CNS 105% | SF-295 CNS 93.6% | SF-539 CNS 106% | UACC-257 melanoma 95.2% | M14 melanoma 99.7% | HCT-15 colon 67.2% | HT29 colon 83.5% | SNB-75 CNS 92.1% | SNB-19 CNS 89.6% | U251 CNS 90% | PC-3 prostate 70.5% | SK-MEL-5 melanoma 79.7% | UACC-62 melanoma 80.6% | LOX IMVI melanoma 88.2% | SK-MEL-28 melanoma 95%

C#CCOc1ccc(/C=N/Nc2nc(-c3ccc(Cl)cc3)cs2)cc1OC
active: SK-MEL-5 melanoma 6.66%
inactive: DU-145 prostate 81.5% | K-562 leukemia 26.2% | MALME-3M melanoma 91.6% | MDA-MB-231 breast 77.1% | RXF 393 renal 27.1% | SF-268 CNS 73.8% | SF-295 CNS 77.4% | SF-539 CNS 70.6% | UACC-257 melanoma 45.5% | M14 melanoma 61.1% | HCT-15 colon 45.7% | HT29 colon 69.3% | SNB-75 CNS 80.1% | SNB-19 CNS 74.6% | U251 CNS 64.6% | PC-3 prostate 29.9% | UACC-62 melanoma 54.7% | LOX IMVI melanoma 58.6% | SK-MEL-28 melanoma 79.5%

COc1c(F)ccc(C(=O)Nc2ccc3nc(NC(=O)C4CCCN(S(=O)(=O)c5ccc(Br)s5)C4)sc3c2)c1F (stereo not given)
inactive: DU-145 prostate 88% | K-562 leukemia 68.9% | MALME-3M melanoma 88.9% | MDA-MB-231 breast 81.6% | RXF 393 renal 36.1% | SF-268 CNS 64.1% | SF-295 CNS 69.3% | SF-539 CNS 78% | UACC-257 melanoma 88.7% | M14 melanoma 89.7% | HCT-15 colon 63% | HT29 colon 75.5% | SNB-75 CNS 66.5% | SNB-19 CNS 90.1% | U251 CNS 68% | PC-3 prostate 56.1% | SK-MEL-5 melanoma 81.5% | UACC-62 melanoma 75.6% | LOX IMVI melanoma 79.3% | SK-MEL-28 melanoma 94.6%

C#CCOc1cc(N(CC)CC)ccc1C(C(=O)NC(C)(C)C)N(C(=O)C1CCc2cc(F)ccc2O1)c1ccccc1F (stereo not given)
inactive: DU-145 prostate 58.4% | K-562 leukemia 17% | MALME-3M melanoma 57.7% | MDA-MB-231 breast 53.4% | RXF 393 renal 40.4% | SF-268 CNS 38.4% | SF-295 CNS 19.9% | SF-539 CNS 50.7% | UACC-257 melanoma 30.2% | M14 melanoma 39% | HCT-15 colon 29.8% | HT29 colon 45.3% | SNB-75 CNS 39.7% | SNB-19 CNS 35.1% | U251 CNS 17.5% | PC-3 prostate 13.5% | SK-MEL-5 melanoma 17.3% | UACC-62 melanoma 30.9% | SK-MEL-28 melanoma 63.9%
active: LOX IMVI melanoma -61.6%

COc1ccc(/C=C/c2nc3ccccc3nc2Nc2cccc(C)c2)cc1
inactive: DU-145 prostate 108% | K-562 leukemia 84.2% | MALME-3M melanoma 115% | MDA-MB-231 breast 88.5% | RXF 393 renal 109% | SF-268 CNS 96.8% | SF-295 CNS 127% | SF-539 CNS 103% | UACC-257 melanoma 112% | M14 melanoma 99.6% | HCT-15 colon 104% | HT29 colon 101% | SNB-75 CNS 99% | SNB-19 CNS 98.5% | U251 CNS 96.1% | PC-3 prostate 96.5% | SK-MEL-5 melanoma 95.7% | UACC-62 melanoma 83.4% | LOX IMVI melanoma 108% | SK-MEL-28 melanoma 108%
